Of roughly 7,900 targets only a part is listed; those with a hit were picked by preference. About 0.6% of all pairs of compound and target were hits. Unmarked numbers belong to inactive results.

Experiment in all cases: log2 fold change, soluble protein after heating vs DMSO (PISA); higher = thermal stabilisation; K562 cells, 10 uM, 30 min; active = over 0.2 and 3.5 SD of the protein, either way, in both replicates (recomputed)
Compound in one assay: Cc1ccc(NC(=O)c2ccc(CN3CC[C@H](N(C)C)C3)c(C(F)(F)F)c2)cc1Nc1nccc(-c2cncnc2)n1 [bafetinib]
The gist of the method: (§1)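 K562 cells (2×10^6 cells/mL) were treated with 10 μM compound for 30 min, and aliquots were heated for 3 min over 48°C-58°C. Pooled aliquots were extracted in PBS with 0.5% NP-40 at 4°C, and the supernatant after 21,000xg for 90 min was measured by TMTpro 16plex LC-MS/MS with channel sums equalised. Reported thermal stability, relative to control samples and from duplicates, is a log2 fold change.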

Compound in assay [1]: Cc1cccc(CC(=O)N2CCc3c2ccc(-c2cn(C)c4ncnc(N)c24)c3F)n1
An outline of the steps: as §1

Compound in the next assay: Cc1cn(-c2cc(NC(=O)c3ccc(C)c(Nc4nccc(-c5cccnc5)n4)c3)cc(C(F)(F)F)c2)cn1 [nilotinib]
The gist of the method: as §1

Compound in assay [2]: Cc1nc(Nc2n[nH]c3c2CN(C(=O)N[C@H](CN(C)C)c2ccccc2)C3(C)C)c2sccc2n1
The gist of the method:
as §1

Compound in assay [3]: Cc1ncc(-c2ccnc(Nc3ccc(S(C)(=O)=O)cc3)n2)n1C(C)C
An outline of the steps:
as §1

Compound in another assay: Cn1cncc1[C@@](N)(c1ccc(Cl)cc1)c1ccc2c(c1)c(-c1cccc(Cl)c1)cc(=O)n2C [tipifarnib]
The gist of the method:
as §1

Compound in a further assay: FC(F)(F)c1ccc(/C=C/c2nc(COc3ccc(CCCCn4ccnn4)cc3)co2)cc1 [mubritinib]
The gist of the method: as §1

Compound in assay [4]: NC(=O)Nc1cc(-c2cccc(F)c2)sc1C(=O)N[C@H]1CCCNC1
An outline of the steps: as §1

Compound in assay [5]: NC1(c2ccc(-c3nc4ccn5c(=O)[nH]nc5c4cc3-c3ccccc3)cc2)CCC1
An outline of the steps: as §1

Compound in another assay: Nc1ccccc1NC(=O)c1ccc(CNC(=O)OCc2cccnc2)cc1 [entinostat]
The gist of the method:
as §1

Compound in another assay: O=C(CCCCCCC(=O)Nc1ccccc1)NO [vorinostat]
The gist of the method:
as §1

Compound in the next assay: O=C(CCCCCCNC(=O)c1cnc(N(c2ccccc2)c2ccccc2Cl)nc1)NO [citarinostat]
An outline of the steps: as §1

Compound in a further assay: O=C(O)c1ccc2c(c1)nc(Nc1cccc(Cl)c1)c1ccncc12 [silmitasertib]
An outline of the steps: as §1

Compound in assay [6]: O=C1NC(=O)C(c2cnc3ccccn23)=C1c1cn2c3c(cc(F)cc13)CN(C(=O)N1CCCCC1)CC2
An outline of the steps:
as §1

Compound in assay [7]: c1cc(OCCN2CCCCC2)cc(-c2n[nH]c3ccc(-c4nnc[nH]4)cc23)c1
The gist of the method:
as §1

Compound in assay [8]: Cn1cc(-c2ccc3nnc(C(F)(F)c4ccc5ncccc5c4)n3n2)cn1
The gist of the method:
as §1

Compound in another assay: Cc1nc(Nc2ncc(C(=O)Nc3c(C)cccc3Cl)s2)cc(N2CCN(CCO)CC2)n1 [dasatinib]
The gist of the method:
as §1

Compound in assay [9]: Cn1cc(-c2ccc3c(c2)CCN3C(=O)Cc2cccc(C(F)(F)F)c2)c2c(N)ncnc21
The gist of the method: as §1

Compound in assay [10]: NC(=O)c1cnc(N[C@@H]2CCCC[C@@H]2N)nc1Nc1cccc(-n2nccn2)c1
An outline of the steps:
as §1

Compound in assay [11]: NCC(=O)Nc1ccc(-n2nc(C(F)(F)F)cc2-c2ccc3c(ccc4ccccc43)c2)cc1
The gist of the method:
as §1

Chain of UniProt Q9BSU3 (Q9BSU3 whole entry, looked up): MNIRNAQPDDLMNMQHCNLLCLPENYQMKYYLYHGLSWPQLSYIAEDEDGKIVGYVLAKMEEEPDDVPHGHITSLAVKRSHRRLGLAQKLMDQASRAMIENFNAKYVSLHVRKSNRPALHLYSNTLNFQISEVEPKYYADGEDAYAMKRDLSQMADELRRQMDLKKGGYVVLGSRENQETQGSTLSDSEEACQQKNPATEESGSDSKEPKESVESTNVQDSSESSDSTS
Chain of UniProt Q8WUY8 (Q8WUY8 whole entry, looked up): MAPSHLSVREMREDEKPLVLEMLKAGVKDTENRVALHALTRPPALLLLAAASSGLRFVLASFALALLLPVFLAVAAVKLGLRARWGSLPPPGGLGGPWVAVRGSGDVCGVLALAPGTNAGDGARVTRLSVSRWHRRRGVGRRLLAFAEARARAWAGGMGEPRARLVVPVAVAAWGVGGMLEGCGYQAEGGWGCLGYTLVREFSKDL
Chain of UniProt O75052 (O75052 whole entry, looked up): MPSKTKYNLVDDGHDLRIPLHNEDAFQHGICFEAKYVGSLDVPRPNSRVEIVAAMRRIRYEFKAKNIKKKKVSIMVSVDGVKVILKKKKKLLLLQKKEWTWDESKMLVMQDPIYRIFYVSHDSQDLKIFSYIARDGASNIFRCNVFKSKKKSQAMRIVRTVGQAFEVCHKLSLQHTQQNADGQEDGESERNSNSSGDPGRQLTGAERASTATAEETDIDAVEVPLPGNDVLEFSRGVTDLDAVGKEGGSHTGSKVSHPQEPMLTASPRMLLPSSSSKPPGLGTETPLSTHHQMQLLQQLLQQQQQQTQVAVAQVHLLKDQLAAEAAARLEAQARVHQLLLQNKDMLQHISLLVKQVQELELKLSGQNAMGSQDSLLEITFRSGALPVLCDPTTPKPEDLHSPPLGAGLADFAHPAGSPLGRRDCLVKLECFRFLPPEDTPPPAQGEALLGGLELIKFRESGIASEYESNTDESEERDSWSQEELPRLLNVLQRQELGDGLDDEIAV
Chain of UniProt B2RBV5 (B2RBV5 whole entry, looked up): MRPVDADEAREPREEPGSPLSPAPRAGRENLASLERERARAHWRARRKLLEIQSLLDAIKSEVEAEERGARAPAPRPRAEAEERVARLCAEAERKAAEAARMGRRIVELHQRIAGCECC
Chain of UniProt Q99549 (Q99549 whole entry, looked up): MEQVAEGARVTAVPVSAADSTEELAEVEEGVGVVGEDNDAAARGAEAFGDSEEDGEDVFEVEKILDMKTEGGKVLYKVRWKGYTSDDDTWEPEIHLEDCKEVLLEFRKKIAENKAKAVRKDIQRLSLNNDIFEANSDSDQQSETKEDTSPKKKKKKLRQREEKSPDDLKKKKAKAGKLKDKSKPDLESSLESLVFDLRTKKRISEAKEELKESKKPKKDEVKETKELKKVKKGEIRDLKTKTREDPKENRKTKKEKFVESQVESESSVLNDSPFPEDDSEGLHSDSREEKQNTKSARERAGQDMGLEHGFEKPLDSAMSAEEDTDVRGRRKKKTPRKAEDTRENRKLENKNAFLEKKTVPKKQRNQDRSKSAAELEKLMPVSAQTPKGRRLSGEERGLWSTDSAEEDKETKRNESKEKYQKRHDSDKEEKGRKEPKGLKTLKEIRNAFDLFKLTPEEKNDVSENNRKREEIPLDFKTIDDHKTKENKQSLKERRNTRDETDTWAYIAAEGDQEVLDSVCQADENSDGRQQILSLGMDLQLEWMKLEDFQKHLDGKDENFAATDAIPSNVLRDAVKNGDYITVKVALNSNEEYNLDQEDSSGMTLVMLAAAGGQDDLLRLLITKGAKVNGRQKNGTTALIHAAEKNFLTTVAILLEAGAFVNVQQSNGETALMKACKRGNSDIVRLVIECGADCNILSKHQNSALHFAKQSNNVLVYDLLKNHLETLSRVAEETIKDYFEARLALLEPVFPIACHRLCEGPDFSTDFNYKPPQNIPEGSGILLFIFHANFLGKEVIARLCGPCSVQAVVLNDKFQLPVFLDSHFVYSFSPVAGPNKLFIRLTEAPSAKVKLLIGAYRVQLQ
Chain of UniProt P84157 (P84157 whole entry, looked up): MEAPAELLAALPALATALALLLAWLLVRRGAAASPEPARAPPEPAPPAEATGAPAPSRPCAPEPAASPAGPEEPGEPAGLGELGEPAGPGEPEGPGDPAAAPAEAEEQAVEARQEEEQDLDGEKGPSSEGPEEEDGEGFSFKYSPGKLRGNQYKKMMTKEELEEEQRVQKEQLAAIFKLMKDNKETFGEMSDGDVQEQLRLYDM
Chain of UniProt Q8N7B6 (Q8N7B6 whole entry, looked up): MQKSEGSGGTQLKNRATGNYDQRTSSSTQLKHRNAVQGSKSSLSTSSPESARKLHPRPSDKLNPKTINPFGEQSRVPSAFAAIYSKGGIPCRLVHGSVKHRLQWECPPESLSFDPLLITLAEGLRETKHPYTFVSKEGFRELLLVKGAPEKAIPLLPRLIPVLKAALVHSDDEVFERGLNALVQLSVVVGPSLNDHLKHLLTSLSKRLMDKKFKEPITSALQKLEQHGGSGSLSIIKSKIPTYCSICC

NA (UniProt B2RBV5): the log2 fold change with bafetinib was -0.005; in [1] it was -0.084; with nilotinib it was -0.433; in assay [2], 0.828 (active); in assay [3], -0.195; in the assay with tipifarnib it was 0.075. Also, the log2 fold change was 0.04 in the assay with mubritinib; 0.06 in assay [4]; -0.055 in assay [5]; 0.029 in the assay with entinostat; 0.045 with vorinostat; 0.12 in the assay with citarinostat. Moreover, the log2 fold change is 0.056 with silmitasertib, -0.001 in assay [6] and -0.014 in assay [7].

Take NA (UniProt J3KR12): the log2 fold change was 0.338 in the assay with bafetinib; 0.208 with nilotinib; -0.221 in assay [2]; -0.196 in assay [3]; -0.112 in assay [8]; 0.16 in the assay with mubritinib. Besides, the values for the log2 fold change (in [5]; in the assay with silmitasertib; in assay [6]) were -0.292, -0.108 and 0.427, respectively.

For NCK1 (UniProt P16333), the log2 fold change is 0.062 with bafetinib; -0.069 in the assay with nilotinib; -0.421 in assay [2]; -0.138 in the assay with dasatinib; 0.046 in assay [3]; -0.086 in assay [9]. Further, the log2 fold change in assay [8] was -0.044; in the assay with tipifarnib, 0.008; in the assay with mubritinib, -0.058; in assay [4], -0.118; in assay [10] it was -0.247; in assay [5], -0.056. Also, the log2 fold change in [11] is -0.112; with entinostat, 0.085; with silmitasertib it was 0.077; in assay [6] it was -0.194.

For the target NAT14 (UniProt Q8WUY8), the log2 fold change was -0.071 with bafetinib; 0.003 in the assay with nilotinib; -0.052 in assay [2]; -0.066 with dasatinib; 0 in assay [3]; -0.06 in assay [9]. Further, the log2 fold change in assay [8] is -0.209; in the assay with tipifarnib it was 0.054; in the assay with mubritinib, 0.118; in assay [4] it was 0.038; in [10], -0.135; in assay [5] it was -0.108. The log2 fold change in assay [11] is -0.33; in the assay with entinostat it was -0.033; with citarinostat it was 0.04; with silmitasertib, 0; in assay [6] it was -0.037; in assay [7] it was -0.108.

In the case of MPHOSPH8 isoform 2 (UniProt Q99549), the log2 fold change with dasatinib was -0.025; in assay [9] it was -0.019; in [8], -0.116; with tipifarnib, 0.01; with mubritinib, 0.031; in assay [4], 0.257. The log2 fold change in assay [10] is 0.004; in assay [5] it was 0.161; in assay [11] it was -0.018; in the assay with entinostat, -0.191; with silmitasertib it was -0.083; in assay [6], 0.189.

On to NOS1AP (UniProt O75052), for which the log2 fold change is -0.052 in the assay with bafetinib; 0.067 in [9]; -0.179 in assay [8]; -0.037 with tipifarnib; 0.165 in the assay with mubritinib; -0.27 in [5]. The log2 fold change is -0.302 in assay [11]; -0.225 with citarinostat; 0.312 with silmitasertib; -0.186 in assay [6]; 0.59 in [7].

As for MXRA7 isoform 3 (UniProt P84157), the log2 fold change was -0.078 in assay [8] and 0.011 with tipifarnib.

For PACRGL (UniProt Q8N7B6), the log2 fold change in [4] is 0.055; with entinostat, -0.116.

In the case of NAA11 (UniProt Q9BSU3), the log2 fold change with bafetinib was 0; with nilotinib it was -0.093; in assay [2] it was 0.015; in the assay with dasatinib it was 0.059; in assay [3], -0.003; in assay [9], 0.102. For the same target, the log2 fold change in assay [8] is 0.176; with tipifarnib it was 0.011; with mubritinib it was -0.081; in assay [4] it was 0.139; in [10], -0.048; in assay [5] it was -0.072. In addition, the log2 fold change in assay [11] is 0.167; in the assay with entinostat it was 0.375 (active); with citarinostat, -0.05; in the assay with silmitasertib, -0.001; in [6], -0.064; in assay [7], -0.022.

(Values after the supplement of paper PMC10849652.)
